# According to PubChem BioAssay (Tox21):
# Values without a mark were called inactive. Inconclusive results are not listed. A call without a number means that no potency is given here. The source made the active and inactive calls. Unless noted, calls come from the whole dose curve; as a rule, active = well fitted curve in the direction sought with a large enough effect in the repeat runs; inconclusive = weak or mixed curves; inactive = no such curve, though single readings can be large; an effect the other way counts as inactive or inconclusive.
# Columns and labels:
# [1] = target: Thyrotropin receptor (Homo sapiens) (UniProt P16473); experiment: qHTS assay to identify small molecule agonists of the thyroid stimulating hormone receptor (TSHR) signaling pathway (AID 1224843; calls by dose curve; note: nearly all actives have a fitted effect of over 45% in size)
# Sequence of Thyrotropin receptor (Homo sapiens) (P16473 whole entry, looked up): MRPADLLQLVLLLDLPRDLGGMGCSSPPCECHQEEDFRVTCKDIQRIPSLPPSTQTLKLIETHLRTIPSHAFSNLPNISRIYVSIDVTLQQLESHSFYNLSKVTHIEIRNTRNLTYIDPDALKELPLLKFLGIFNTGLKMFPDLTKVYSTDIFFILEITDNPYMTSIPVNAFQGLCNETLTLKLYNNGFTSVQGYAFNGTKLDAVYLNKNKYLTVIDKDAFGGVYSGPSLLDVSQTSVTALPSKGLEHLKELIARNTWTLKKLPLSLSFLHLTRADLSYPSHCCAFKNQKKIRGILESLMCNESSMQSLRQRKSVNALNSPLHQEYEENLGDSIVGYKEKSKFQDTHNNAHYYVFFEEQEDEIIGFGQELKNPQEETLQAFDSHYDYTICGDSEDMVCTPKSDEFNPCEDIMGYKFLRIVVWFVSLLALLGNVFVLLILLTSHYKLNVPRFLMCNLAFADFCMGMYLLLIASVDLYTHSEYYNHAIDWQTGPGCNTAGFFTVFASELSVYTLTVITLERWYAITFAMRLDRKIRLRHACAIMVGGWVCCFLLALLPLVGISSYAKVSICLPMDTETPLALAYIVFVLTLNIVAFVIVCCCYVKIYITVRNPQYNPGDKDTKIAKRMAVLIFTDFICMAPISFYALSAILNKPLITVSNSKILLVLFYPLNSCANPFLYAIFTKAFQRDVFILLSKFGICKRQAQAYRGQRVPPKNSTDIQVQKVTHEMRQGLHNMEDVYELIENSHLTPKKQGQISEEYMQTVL
# Procedure, shortened: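 HEK293 cells stably bearing the thyrotropin receptor were plated at 800 cells/well and challenged with compound (30 min, RT). Accumulated cAMP was quantified via cAMP-d2 competing for cryptate-tagged antibody.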
# [2] = qHTS assay to identify small molecule agonists of the hypoxia (HIF-1) signaling pathway - cell viability counter screen (AID 1224844; calls by dose curve; note: nearly all actives have a fitted effect of over 50% in size; note: potency is the fitted concentration of half-maximal effect)
# Procedure, shortened: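 ME-180 HRE-bla cells, 2,000/well, 0.5% dialyzed FBS; 5 hr settle, 17 hr compound at 37C/5% CO2; CCF4-AM reporter read first, then CellTiter-Glo luminescence after 30 min RT.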
# [3] = qHTS assay to identify small molecule agonists of H2AX (AID 1224845; active = well fitted activation curve with a large enough effect in the signal ratio in the repeat runs, not every such curve was filed as active; the % refers to the signal ratio)
# Procedure, shortened: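 Phospho-H2AX Ser139 measured by HTRF (ex 320 nm; em 665 and 620 nm) after 24 hr antibody incubation. Compounds, 15 concentrations, 0.76% DMSO, were applied to CHO-K1 cells for 3hr at 37C before lysis.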
# [4] = qHTS assay to identify small molecule agonists of the hypoxia (HIF-1) signaling pathway (AID 1224846; active = well fitted activation curve with a large enough effect in the signal ratio in the repeat runs, not every such curve was filed as active; the % refers to the signal ratio)
# Procedure, shortened: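 Cell line: CellSensor HRE-bla ME-180; 2,000 cells/well; 0.5% dialyzed FBS; 5 h preincubation; DMSO compound pin transfer; 17 h, 37C, 5% CO2; CCF4-AM added; bla FRET signal scored for activation.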
# [5] = qHTS assay to identify small molecule agonists of H2AX - cell viability counter screen (AID 1224847; calls by dose curve;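 note: wild-type CHO-K1 cells; top concentration of the series differs between compounds; nearly all actives have a fitted effect of over 30% in size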)
# Procedure, shortened: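 After overnight plating of 1000 CHO-K1 cells per well, a 15-concentration compound series was applied for 3 hr at 37C. Luminescence from CellTiter-Glo, read following 30 min at room temperature, reflected cell viability.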
# [6] = qHTS RealTime-Glo MT Cell Viability Assay in HepG2 cells - 24 hour (AID 1224867); note: nearly all actives have a fitted effect of over 50% in size
# Procedure, shortened: (§1)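 HepG2 cells were seeded at 600 cells/well together with NanoLuc luciferase and a cell-permeant prosubstrate, preincubated 5 h at 37 C/5% CO2, then pin-dosed with compounds in DMSO. Nonlytic luminescence from viable cells was read at each time point.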
# [7] = qHTS RealTime-Glo MT Cell Viability Assay in HEK293 cells - 32 hour (AID 1224868); note: nearly all actives have a fitted effect of over 50% in size; note: potency is the fitted concentration of half-maximal effect
# Procedure, shortened: (§2)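 HEK293 cells were seeded at 600 cells/well together with NanoLuc luciferase and cell-permeant prosubstrate, preincubated 5 h at 37 C/5% CO2, then given compound in DMSO by pintool. Luminescence from viable-cell prosubstrate reduction was read repeatedly over 40 h.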
# [8] = A CellTox Green Cytotoxicity Assay to monitor cytotoxicity in HEK293 cells - 0 hour (AID 1224869); note: nearly all actives have a fitted effect of over 50% in size
# Procedure, shortened: (§3)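 Nonlytic real-time cytotoxicity: HEK293 + CellTox Green reagent plated, 5 h preincubation, pintool compound addition (23 nL in DMSO), 37 C for 40 h, fluorescence measured at successive time points.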
# [9] = qHTS RealTime-Glo MT Cell Viability Assay in HepG2 cells - 40 hour (AID 1224870); note: nearly all actives have a fitted effect of over 50% in size
# Procedure, shortened: (§4)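 Real-time viability: cells seeded at 600 per well together with NanoLuc and cell-permeant prosubstrate, compounds added after 5 h incubation. Luminescence tracked at 0, 8, 16, 24, 32 and 40 h of exposure.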
# [10] = A CellTox Green Cytotoxicity Assay to monitor cytotoxicity in HEK293 cells - 40 hour (AID 1224871); note: nearly all actives have a fitted effect of over 45% in size
# Procedure, shortened: as §3
# [11] = qHTS RealTime-Glo MT Cell Viability Assay in HEK293 cells - 16 hour (AID 1224872)
# Procedure, shortened: as §2
# [12] = qHTS RealTime-Glo MT Cell Viability Assay in HepG2 cells - 8 hour (AID 1224873); note: nearly all actives have a fitted effect of over 55% in size
# Procedure, shortened: as §4
# [13] = qHTS RealTime-Glo MT Cell Viability Assay in HEK293 cells - 40 hour (AID 1224874); details: RealTime-Glo luminescence; max response: stronger effect = lower value; note: nearly all actives have a fitted effect of over 50% in size; note: potency is the fitted concentration of half-maximal effect
# Procedure, shortened: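 Cells were seeded together with NanoLuc luciferase and a prosubstrate that viable cells reduce to a luciferase substrate. After a 5 h incubation at 37 C/5% CO2, compounds were added and luminescence was measured repeatedly during 40 h of treatment.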
# [14] = A CellTox Green Cytotoxicity Assay to monitor cytotoxicity in HEK293 cells - 24 hour (AID 1224875); note: nearly all actives have a fitted effect of over 45% in size
# Procedure, shortened: as §3
# [15] = A CellTox Green Cytotoxicity Assay to monitor cytotoxicity in HepG2 cells - 16 hour (AID 1224876); note: nearly all actives have a fitted effect of over 45% in size
# Procedure, shortened: (§5)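 Read-out is fluorescence of a cyanine dye excluded from live cells that stains DNA of dead HepG2 cells, with signal proportional to cytotoxicity. Plates were read at 0, 8, 16, 24, 32 and 40 h after compound addition.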
# [16] = qHTS RealTime-Glo MT Cell Viability Assay in HepG2 cells - 32 hour (AID 1224877); note: nearly all actives have a fitted effect of over 55% in size
# Procedure, shortened: as §1
# [17] = A CellTox Green Cytotoxicity Assay to monitor cytotoxicity in HepG2 cells - 24 hour (AID 1224878); note: nearly all actives have a fitted effect of over 45% in size
# Procedure, shortened: as §5
# [18] = A CellTox Green Cytotoxicity Assay to monitor cytotoxicity in HepG2 cells - 40 hour (AID 1224879); note: nearly all actives have a fitted effect of over 40% in size
# Procedure, shortened: as §5
# [19] = qHTS assay to identify small molecule antagonists of the estrogen related receptor (ERR) signaling pathway from Tox21 library (AID 1224848); note: nearly all actives have a fitted effect of over 50% in size; note: potency is the fitted concentration of half-maximal effect
# Procedure, shortened: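 Reading was by luminescence 30 min after ONE-Glo addition. Before that, ERR cells at 2,000 per well had rested 6 h at 37 C/5% CO2 and then received pin-tooled compounds in DMSO for 18 h at 37 C.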
# [20] = qHTS assay to identify small molecule agonists of the estrogen related receptor (ERR) signaling pathway from Tox21 library (AID 1224849; calls by dose curve; note: nearly all actives have a fitted effect of over 15% in size); details: ERR reporter cell line, ONE-Glo luciferase, 18 h; at 92.4 µM (top of the series) unless noted
# Procedure, shortened: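 ERR cells, 6 h pre-incubation 37 C/5% CO2; cpd in DMSO pinned; 18 h 37 C; ONE-Glo added, 30 min RT; luminescence read. Agonist mode, qHTS.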
structure (smiles),measurement,setting,value
CCC1CO1 (stereo not drawn),Potency,[1],inactive
same,Potency,[2],inactive
same,Potency,[3],inactive
same,outcome,[4],inactive
same,Potency,[5],inactive
same,Potency,[6],inactive
same,Potency,[7],inactive
same,Potency,[8],inactive
same,Potency,[9],inactive
same,Potency,[10],inactive
same,Potency,[11],inactive
same,Potency,[12],inactive
same,max response,[13],4.39%
same,Potency,[14],inactive
same,Potency,[15],inactive
same,Potency,[16],inactive
same,Potency,[17],inactive
same,Potency,[18],inactive
COC(=O)C1=C(C)NC(C)=C(C(=O)O[C@@H]2CCCN(Cc3ccccc3)C2)[C@@H]1c1cccc([N+](=O)[O-])c1,Potency,[1],inactive
same,Potency,[2],inactive
same,Potency,[3],inactive
same,outcome,[4],inactive
same,Potency,[5],inactive
same,Potency,[19],23.7 µM (active)
same,"activity change, positive = activation",[20],-34.6% [at 42.5 µM]
same,Potency,[6],inactive
same,Potency,[7],inactive
same,Potency,[10],inactive
same,Potency,[12],inactive
same,max response,[13],-29.2%
same,Potency,[14],inactive
same,Potency,[15],inactive
same,Potency,[17],inactive
same,Potency,[18],inactive
CC(=O)Oc1ccc([N+](=O)[O-])cc1CCl,Potency,[1],inactive
same,Potency,[2],49 µM (active)
same,Potency,[3],inactive
same,outcome,[4],inactive
same,Potency,[5],inactive
same,Potency,[19],inactive
same,"activity change, positive = activation",[20],-12.3%
same,Potency,[6],inactive
same,Potency,[7],3.89 µM (active)
same,Potency,[8],inactive
same,Potency,[9],inactive
same,Potency,[10],inactive
same,Potency,[12],inactive
same,Potency,[13],3.47 µM (active)
same,Potency,[14],inactive
same,Potency,[15],inactive
same,Potency,[16],inactive
same,Potency,[17],inactive
same,Potency,[18],inactive
OC1(c2ccccc2)CCNCC1,Potency,[1],inactive
same,Potency,[2],inactive
same,Potency,[3],inactive
same,outcome,[4],inactive
same,Potency,[5],inactive
same,Potency,[19],inactive
same,"activity change, positive = activation",[20],5.89% [at 42.5 µM]
same,Potency,[6],inactive
same,Potency,[7],inactive
same,Potency,[8],inactive
same,Potency,[9],inactive
same,Potency,[10],inactive
same,Potency,[11],inactive
same,Potency,[12],inactive
same,max response,[13],5.53%
same,Potency,[14],inactive
same,Potency,[15],inactive
same,Potency,[16],inactive
same,Potency,[17],inactive
same,Potency,[18],inactive
